# Test results from PubChem BioAssay (NCATS).
# Inconclusive results are not listed. A number with no mark means an inactive call. Activity calls are given as the source filed them. Unless noted, calls follow the shape of the dose curve; as a rule, active = well fitted curve in the direction sought with a large enough effect; inconclusive = small, poorly fitted or top-dose-only effect, or another doubt; inactive = no such curve, though single readings can be large; an effect the other way counts as inactive or inconclusive.
# How the values were obtained:
# [1] = molecular target: ATP-dependent 6-phosphofructokinase (Trypanosoma brucei brucei) (UniProt O15648); test: qHTS Assay to Find Inhibitors of T. brucei phosphofructokinase: hit validation (AID 492961)
# In short: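 In this biochemical qHTS validation, titrated compounds were tested against 1.25 nM PFK with 0.1 mM ATP and 0.5 mM F6P. Percent activity came from controls lacking or containing enzyme.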
# [2] = molecular target: Luciferin 4-monooxygenase (Photinus pyralis) (UniProt P08659); test: Biochemical firefly luciferase enzyme assay for NPC (AID 624030); also: nearly all actives have a fitted effect of over 70% in size
# In short: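 Direct inhibition of firefly luciferase enzyme (10 nM final, 50 mM Tris Acetate) assessed by luminescence within 5 minutes. Percent activity scaled between DMSO and PTC124 positive control, with concentration-effect curves classified by fit quality and response.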
# [3] = S16 Schwann cell viability assay (CellTiter-Glo assay) (AID 624031); also: nearly all actives have a fitted effect of over 70% in size
# In short: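 Native S16 rat Schwann cells, 500-750 cells/well in DMEM with 10% FBS, dosed with compound after overnight culture and incubated 24h at 37 degree Celsius/5% CO2. Viability by CellTiter-Glo luminescence; % activity normalized to no-cell wells and DMSO-treated cells.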
# [4] = S16 Schwann cell PMP22 intronic element firefly luciferase assay (AID 624032); also: nearly all actives have a fitted effect of over 30% in size
# In short: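 Luciferase reporter of PMP22 intronic-element expression in stably transfected S16 rat Schwann cells, read by ONE-Glo luminescence after 24 h compound exposure at 37 C. Activity scaled between DMSO (0%) and positive-control PTC124; concentration-effect curves quality-classified.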
# [5] = NCATS anti-infectives library activity on HEK293 viability as a counter-qHTS vs the C. elegans viability qHTS (AID 1745854);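 also: HEK293 cells exposed to compounds for 24 hr before the viability read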
# In short: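 Compound titrations (final up to 41.7 uM) were incubated with HEK293 cells for 24 hr at 37C under 5% CO2. Viable cells were quantified with CellTiter-Glo after 10 min at ambient temperature.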
# [6] = NCATS anti-infectives library activity on the primary C. elegans qHTS viability assay (AID 1745855; calls by dose curve)
# In short: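 Titration-based screen in worms: eggs hatched overnight in M9, L1 larvae fed TOP10 capsules in S medium with compound, incubated 21 °C for 7 days; fluorescent objects gated by size and intensity at days 0, 3 and 7.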
# [7] = qHTS profiling for inhibitors of Plasmodium falciparum proliferation (AID 504749); also: nearly all actives have a fitted effect of over 60% in size;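 as to activity, negative = inhibition: 0% = DMSO vehicle and full inhibition = artemisinin control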; conditions: P. falciparum in erythrocytes, SYBR Green DNA, 72 h, at 28.7 µM (top of the series)
# In short: (§1)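 In a 72 h erythrocytic culture (37 C, humidified, 5% CO2) at 2.5% hematocrit and 0.3% starting parasitemia, compounds were tested; SYBR Green I in detergent lysis buffer stained parasite DNA overnight.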
# 7G8 = test: as above; conditions: P. falciparum in erythrocytes, SYBR Green DNA, 72 h; series mostly up to 12.8 µM
# In short: as §1
# C2A = test: as above; conditions: P. falciparum in erythrocytes, SYBR Green DNA, 72 h; series mostly up to 28.7 µM
# In short: as §1
# CP185 = test: as above; conditions: P. falciparum in erythrocytes, SYBR Green DNA, 72 h; series mostly up to 28.7 µM
# In short: as §1
# CP191 = test: as above; conditions: P. falciparum in erythrocytes, SYBR Green DNA, 72 h; series mostly up to 28.7 µM
# In short: as §1
# CP192 = test: as above; conditions: P. falciparum in erythrocytes, SYBR Green DNA, 72 h; series mostly up to 28.7 µM
# In short: as §1
# CP215 = test: as above; conditions: P. falciparum in erythrocytes, SYBR Green DNA, 72 h; series mostly up to 28.7 µM
# In short: as §1
# CP217 = test: as above; conditions: P. falciparum in erythrocytes, SYBR Green DNA, 72 h; series mostly up to 28.7 µM
# In short: as §1
# CP237 = test: as above; conditions: P. falciparum in erythrocytes, SYBR Green DNA, 72 h; series mostly up to 28.7 µM
# In short: as §1
# CP238 = test: as above; conditions: P. falciparum in erythrocytes, SYBR Green DNA, 72 h; series mostly up to 28.7 µM
# In short: as §1
# CP260 = test: as above; conditions: P. falciparum in erythrocytes, SYBR Green DNA, 72 h; series mostly up to 28.7 µM
# In short: as §1
# CP268 = test: as above; conditions: P. falciparum in erythrocytes, SYBR Green DNA, 72 h; series mostly up to 28.7 µM
# In short: as §1
# CP269 = test: as above; conditions: P. falciparum in erythrocytes, SYBR Green DNA, 72 h; series mostly up to 28.7 µM
# In short: as §1
# CP286 = test: as above; conditions: P. falciparum in erythrocytes, SYBR Green DNA, 72 h; series mostly up to 28.7 µM
# In short: as §1
# CP305 = test: as above; conditions: P. falciparum in erythrocytes, SYBR Green DNA, 72 h; series mostly up to 28.7 µM
# In short: as §1
# CP335 = test: as above; conditions: P. falciparum in erythrocytes, SYBR Green DNA, 72 h; series mostly up to 12.8 µM
# In short: as §1
# DIV14 = test: as above; conditions: P. falciparum in erythrocytes, SYBR Green DNA, 72 h; series mostly up to 28.7 µM
# In short: as §1
# DIV17 = test: as above; conditions: P. falciparum in erythrocytes, SYBR Green DNA, 72 h; series mostly up to 28.7 µM
# In short: as §1
# Dd2 = test: as above; conditions: P. falciparum in erythrocytes, SYBR Green DNA, 72 h; series mostly up to 28.7 µM
# In short: as §1
# ECU = test: as above; conditions: P. falciparum in erythrocytes, SYBR Green DNA, 72 h; series mostly up to 28.7 µM
# In short: as §1
# FAB9 = test: as above; conditions: P. falciparum in erythrocytes, SYBR Green DNA, 72 h; series mostly up to 28.7 µM
# In short: as §1
# GB4 = test: as above; conditions: P. falciparum in erythrocytes, SYBR Green DNA, 72 h; series mostly up to 28.7 µM
# In short: as §1
# HB3 = test: as above; conditions: P. falciparum in erythrocytes, SYBR Green DNA, 72 h; series mostly up to 28.7 µM
# In short: as §1
# JCK = test: as above; conditions: P. falciparum in erythrocytes, SYBR Green DNA, 72 h; series mostly up to 28.7 µM
# In short: as §1
# P93_24 = test: as above; conditions: P. falciparum in erythrocytes, SYBR Green DNA, 72 h; series mostly up to 28.7 µM
# In short: as §1
# P94_40 = test: as above; conditions: P. falciparum in erythrocytes, SYBR Green DNA, 72 h; series mostly up to 28.7 µM
# In short: as §1
# PAD = test: as above; conditions: P. falciparum in erythrocytes, SYBR Green DNA, 72 h; series mostly up to 28.7 µM
# In short: as §1
# PC15 = test: as above; conditions: P. falciparum in erythrocytes, SYBR Green DNA, 72 h; series mostly up to 28.7 µM
# In short: as §1
# PC26 = test: as above; conditions: P. falciparum in erythrocytes, SYBR Green DNA, 72 h; series mostly up to 28.7 µM
# In short: as §1
# PC49 = test: as above; conditions: P. falciparum in erythrocytes, SYBR Green DNA, 72 h; series mostly up to 28.7 µM
# In short: as §1
# SC27B = test: as above; conditions: P. falciparum in erythrocytes, SYBR Green DNA, 72 h; series mostly up to 28.7 µM
# In short: as §1
# TAB113 = test: as above; conditions: P. falciparum in erythrocytes, SYBR Green DNA, 72 h; series mostly up to 28.7 µM
# In short: as §1
# TAB165 = test: as above; conditions: P. falciparum in erythrocytes, SYBR Green DNA, 72 h; series mostly up to 28.7 µM
# In short: as §1
# W2 = test: as above; conditions: P. falciparum in erythrocytes, SYBR Green DNA, 72 h; series mostly up to 12.8 µM
# In short: as §1
# Potency is read from the fitted curve at half-maximal effect.
# Sequence of ATP-dependent 6-phosphofructokinase (Trypanosoma brucei brucei) (O15648 whole entry, looked up): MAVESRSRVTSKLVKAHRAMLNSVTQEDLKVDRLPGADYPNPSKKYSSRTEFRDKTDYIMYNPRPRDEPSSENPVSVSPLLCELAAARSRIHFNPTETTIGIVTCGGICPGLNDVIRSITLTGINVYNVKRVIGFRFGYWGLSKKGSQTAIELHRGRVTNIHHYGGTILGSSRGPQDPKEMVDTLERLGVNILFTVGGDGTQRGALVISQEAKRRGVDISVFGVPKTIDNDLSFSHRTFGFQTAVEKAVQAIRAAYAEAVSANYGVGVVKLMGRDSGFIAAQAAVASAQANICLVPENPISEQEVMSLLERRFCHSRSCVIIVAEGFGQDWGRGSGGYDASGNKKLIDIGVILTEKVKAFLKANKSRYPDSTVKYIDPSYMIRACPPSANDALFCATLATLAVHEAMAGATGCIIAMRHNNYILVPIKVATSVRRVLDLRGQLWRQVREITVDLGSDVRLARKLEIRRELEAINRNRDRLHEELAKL
# Sequence of Luciferin 4-monooxygenase (Photinus pyralis) (P08659 whole entry, looked up): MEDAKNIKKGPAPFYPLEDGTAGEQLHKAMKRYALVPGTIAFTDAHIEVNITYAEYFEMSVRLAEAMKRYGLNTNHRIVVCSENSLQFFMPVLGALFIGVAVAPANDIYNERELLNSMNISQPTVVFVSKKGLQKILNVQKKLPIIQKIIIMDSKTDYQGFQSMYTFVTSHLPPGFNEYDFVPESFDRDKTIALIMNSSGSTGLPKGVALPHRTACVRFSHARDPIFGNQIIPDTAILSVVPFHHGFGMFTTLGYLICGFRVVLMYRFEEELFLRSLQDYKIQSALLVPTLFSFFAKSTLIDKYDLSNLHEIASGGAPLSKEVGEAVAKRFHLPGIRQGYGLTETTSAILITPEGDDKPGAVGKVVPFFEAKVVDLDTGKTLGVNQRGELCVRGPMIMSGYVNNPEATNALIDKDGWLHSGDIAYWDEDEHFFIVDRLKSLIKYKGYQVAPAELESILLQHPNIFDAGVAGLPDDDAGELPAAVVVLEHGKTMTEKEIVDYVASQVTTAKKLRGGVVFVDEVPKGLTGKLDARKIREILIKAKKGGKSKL
smiles,measurement,setting,value
[Hg+][c]1ccccc1,Potency,[1],11.2 µM (active)
same,Potency,[2],8.09 µM (active)
same,Potency,[3],1.14 µM (active)
same,Potency,[4],1.02 µM (active)
same,Potency,[5],2 µM (active)
same,Potency,[6],8.16 µM (active)
same,"activity, negative = inhibition",[7]; parasite line A,13.8%
same,"activity, negative = inhibition",[7]; parasite line B,-0.414%
same,Potency,7G8,1.78 µM (active)
same,Potency,C2A,inactive
same,Potency,CP185,inactive
same,Potency,CP191,inactive
same,Potency,CP192,12 µM (active)
same,Potency,CP215,10.7 µM (active)
same,Potency,CP217,inactive
same,Potency,CP237,inactive
same,Potency,CP238,inactive
same,Potency,CP260,inactive
same,Potency,CP268,9.53 µM (active)
same,Potency,CP269,15.1 µM (active)
same,Potency,CP286,inactive
same,Potency,CP305,10.7 µM (active)
same,Potency,CP335,10.7 µM (active)
same,Potency,DIV14,9.53 µM (active)
same,Potency,DIV17,13.5 µM (active)
same,Potency,Dd2,inactive
same,Potency,ECU,inactive
same,Potency,FAB9,7.08 µM (active)
same,Potency,GB4,9.53 µM (active)
same,Potency,HB3,inactive
same,Potency,JCK,11.2 µM (active)
same,Potency,P93_24,inactive
same,Potency,P94_40,inactive
same,Potency,PAD,inactive
same,Potency,PC15,7.94 µM (active)
same,Potency,PC26,12 µM (active)
same,Potency,PC49,3.55 µM (active)
same,Potency,SC27B,inactive
same,Potency,TAB113,inactive
same,Potency,TAB165,inactive
same,Potency,W2,12 µM (active)
